Reference: publication PMC5540273 (PLoS ONE, 2017)
Where “and” joins values, the source holds several entries; their conditions need not be identical. Identical values can stand only once. Like-named read-outs stand apart in the source and are kept apart here.

Assays:
DRAK1 = tested on: T1, DRAK1; conditions: n = 1
T1 construct: gene STK17A

DRAK2 = tested on: T2, DRAK2; conditions: n = 1
T2 construct: gene STK17B

DYRK1A = conditions: n = 1
DYRK1B = conditions: n = 1
DYRK2 = conditions: n = 1
EGFR = conditions: n = 1
EIF2AK1 = conditions: concentration: 1 μM, replicates: in singlicate; n = 1
EPHA1 = conditions: n = 1
EPHA2 = conditions: n = 1
EPHA3 = conditions: concentration: 1 μM, replicates: in singlicate; n = 1
[1] = concentration: 1 μM, replicates: in singlicate
[2] = concentration: 1 μM,replicates: in singlicate, 1 µM
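Note: KINOMEscan kinase panel screen.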

SMILES	%Inh (DRAK1; [1]) [%]	%Inh (DRAK2; [1]) [%]	%Inh (DYRK1A; [1]) [%]	%Inh (DYRK1B; [1]) [%]	%Inh (DYRK2; [1]) [%]	%Inh (EGFR; [1]) [%]	%Inh (EIF2AK1) [%]	%Inh (EPHA1; [1]) [%]	%Inh (EPHA2; [1]) [%]	%Inh (EPHA3) [%]	%Inh (DRAK1; [2])	%Inh (DRAK2; [2])	%Inh (DYRK1A; [2])	%Inh (DYRK1B; [2])	%Inh (DYRK2; [2])	%Inh (EGFR; [2])	%Inh (EPHA1; [2])	%Inh (EPHA2; [2])
COc1ccccc1-c1ccc2c(NC(=O)C3CC3)n[nH]c2n1 [SB-711239]	5	0	12	16	2	2	0	0	18	0								
Cc1cc(N2Cc3ccccc3C2)nc(Nc2ccc(S(=O)(=O)N3CCOCC3)cc2)n1.Cl [GSK1669917]	17	0	11	19	0	23	0	0	19	0								
CCn1c(-c2cccnc2O)nc2cnccc21 [SB-736715]	0	0	0	54	0	7	0	0	0	0								
COc1ccc(CNC(=O)NC2CCN(c3ccnc(Nc4cc(OC)c(OC)c(OC)c4)n3)C2)cc1 (stereo not drawn) [GSK1379748]	10	0	6	32	0	31	0	1	14	0								
COc1ccccc1CNC(=O)c1cc(C(=O)c2ccccc2C)c[nH]1 [GSK364507]	1	12	17	19	0	36	0	25	13	0								
COc1ccc2nc(-c3cccc(C)n3)nc(Nc3ccncc3)c2c1 [GSK204919]	0	0	24	0	0	20	0	0	20	0								
Clc1cc(Cl)cc(Nc2ccnc(Nc3cc(Cl)cc(Cl)c3)n2)c1 [GSK175726]	0	6	0	19	0	38	0	54	46	21								
O=C(Nc1n[nH]c2nc(-c3nccs3)c(Br)cc12)C1CCCC1 [SB-742609]	4	0	16	15	35	32	0	17	9	0								
COc1cccc(NC(=O)NC2CCN(c3ccnc(Nc4ccc(F)cc4)n3)C2)c1 (stereo not drawn) [GSK1379721]	0	0	0	30	26	17	0	12	0	0								
Cn1ccc2ncnc(Oc3ccc(Nc4nc5ccccc5[nH]4)cc3)c21	0	2	0	5	0	0	0	0	0	2								
Nc1ncnc2[nH]c(-c3ccccc3)nc12 [AH5015]	5	0	46	15	68	25	100	16	23	0								
Cc1cccc(-c2nc(-c3ccc(S(C)(=O)=O)cc3)sc2-c2ccnc(NCCc3ccccc3)c2)c1	0	10	0	51	0	0	1	0	0	9								
Cc1cccc(-c2cc(Nc3ccncc3)c3ccccc3n2)n1 [GSK223675]	0	0	8	0	18	17	0	4	0	0								
O=C(Nc1n[nH]c2cc(-c3cccc(F)c3F)ccc12)C1CC1 [SB-733894]	0	0	2	0	14	12	23	13	16	18								
CCCc1ccc(S(=O)(=O)NC2CCN(c3ccnc(Nc4ccc(F)cc4)n3)C2)cc1 (stereo not drawn) [GSK1379715]	0	0	23	0	0	0	12	8	12	0								
Cc1ccccc1-n1cnc2c(N)ncnc21 [SKF-97510]	0	47	0	0	0	0	0	0	0	0								
COc1cc(Nc2nccc(N3CCC(NC(=O)Nc4cc(C)ccc4C)C3)n2)cc(OC)c1OC (stereo not drawn) [GSK1379762]	0	0	25	16	19	63	0	22	8	0								
Cl.c1ccc(-c2n[nH]cc2-c2ccnc(-c3ccc(CN4CCOCC4)cc3)c2)nc1 [GW776245]	0	20	0	0	0	34	0	7	6	1								
NC(=O)c1nnc2ccccc2c1N	41	33	29	16	39	0	0	14	10	0								
O=c1cc(N2CCOCC2)nc2n(Cc3cccc(Cl)c3Cl)ccn12 [GSK2286295]	0	0	14	30	21	20	0	0	4	18								

SMILES	%Inh (DRAK1; [1]) [%]	%Inh (DRAK2; [1]) [%]	%Inh (DYRK1A; [1]) [%]	%Inh (DYRK1B; [1]) [%]	%Inh (DYRK2; [1]) [%]	%Inh (EGFR; [1]) [%]	%Inh (EIF2AK1) [%]	%Inh (EPHA1; [1]) [%]	%Inh (EPHA2; [1]) [%]	%Inh (EPHA3) [%]	%Inh (DRAK1; [2])	%Inh (DRAK2; [2])	%Inh (DYRK1A; [2])	%Inh (DYRK1B; [2])	%Inh (DYRK2; [2])	%Inh (EGFR; [2])	%Inh (EPHA1; [2])	%Inh (EPHA2; [2])
O=C(Nc1ccccc1)Nc1cccc(Oc2ccc3nccn3n2)c1	0	1	0	45	0	33	0	14	30	34								
COc1cc2ncnc(Nc3ccc4nc(-c5ccccc5)[nH]c4c3)c2cc1OC.Cl [GW282450]	0	0	13	0	19	59	6	10	0	31								
Cc1ccc(C(=O)Nc2ccc(Nc3ccnc4cc(-c5ccccn5)ccc34)cc2O)cc1.Cl [GW440146]	0	11	18	0	0	32	0	4	0	0								
COc1ccc(Nc2nccc(-c3cccc(NC(=O)c4cc5cc(F)ccc5[nH]4)c3)n2)cc1 [GSK1229782]	24	0	5	25	12	22	10	56	9	35								
CC1=C(C(=O)Nc2cc3cn[nH]c3cc2F)C(c2ccc(C(F)(F)F)cc2)CC(=O)N1 (stereo not drawn) [GSK429286]	0	12	21	0	0	33	0	22	14	0								
CC(C)(C)c1ccc(C(=O)Nc2cn3cc(-c4cccnc4)ccc3n2)cc1	10	5	42	65	51	17	3	12	12	9								
O=S(=O)(c1ccc(-c2ccnc3[nH]ccc23)cc1)N1CCCC1 [GSK846226]	73	0	21	11	35	33	0	5	0	11								
O=C(Nc1n[nH]c2nc(-c3nccs3)c(Br)cc12)C1CC1 [SB-742251]	0	0	30	0	36	0	1	0	0	0								
Cc1ccc(NC(=O)Nc2cc(C(C)(C)C)nn2-c2ccccc2)cc1 [GSK1014915]	0	1	33	11	3	38	0	7	7	0								
CS(=O)(=O)c1ccc(-c2c(-c3ncn[nH]3)sc(N3CCOCC3)c2C#N)cc1	8	0	1	0	14	12	21	24	19	0								
CN1C(=O)C(Nc2ccc(Cl)c(C(=O)O)c2)=C(c2ccc(Cl)cc2)C1=O [SB-404290]	0	0	2	0	0	0	0	5	0	18								
CC(=O)Nc1nc2cnc(Nc3cc(NC(=O)c4cccc(CCC#N)c4)ccc3C)nc2s1	0	0	0	42	0	6	21	0	34	0								
Cc1cccc(-c2nc(Nc3ccc4[nH]ncc4c3)c3ccccc3n2)n1 [GW857175]	13	10	24	11	40	0	5	12	1	0								
Fc1cc(Cl)ccc1Nc1ccnc2cc(I)ccc12 [GW551191]	0	0	33	60	4	21	0	71	26	0								
CSc1nn2c(=O)cc(N3CCOCC3)nc2n1Cc1cccc(C(F)(F)F)c1C [GSK2363608]							0			0	0% and 17%	0% and 8%	23% and 21%	8% and 13%	16% and 14%	36% and 20%	28% and 9%	5% and 0%
O=C1NC(=O)C(N2CCc3ccccc32)=C1c1ccccc1Cl [SB-373598]	0	0	18	0	6	25	0	10	27	12								
Cl.Oc1ccc(-c2nc(-c3ccccc3)[nH]c2-c2ccncc2)cc1 [SB-428218]	0	0	17	0	0	31	5	55	1	0								
Cc1c(O)cccc1Nc1ccnc2ccc(C(F)(F)F)cc12.Cl [GW466413]	14	0	29	0	0	28	0	77	11	3								
Cc1cc(NCC(c2ccccc2)c2ccccc2)nc(NCc2ccc(C(F)(F)F)cc2)n1 [GW497681]	0	0	0	0	3	10	0	0	3	0								
